Measurements published in PubChem BioAssay (NCI).
This is part of a sample that, as a whole, favours compounds with a hit. Of some 83,000 tested, about 20% had one in any assay.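 Treatment: one concentration, 48 hours, 96-well format. Scoring: percent growth, with anything below 10 considered active.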 Active and inactive are the calls of the source.

How the values were obtained:
Experiment in all cases: NCI-60 one-dose screen, 48 h (100 = growth as untreated, 0 = no growth, -100 = all killed)
Conditions in all cases: 10 µM unless noted
NCI-H23 lung = tested on: NCI-H23 lung
NCI-H226 lung = tested on: NCI-H226 lung
NCI-H322M lung = tested on: NCI-H322M lung
HOP-62 NSCLC = tested on: HOP-62 NSCLC
NCI-H460 lung = tested on: NCI-H460 lung
HOP-92 NSCLC = tested on: HOP-92 NSCLC
NCI-H522 lung = tested on: NCI-H522 lung
A549/ATCC NSCLC = tested on: A549/ATCC NSCLC
786-0 renal = tested on: 786-0 renal
COLO 205 colon = tested on: COLO 205 colon
DU-145 prostate = tested on: DU-145 prostate
K-562 leukemia = tested on: K-562 leukemia
MALME-3M melanoma = tested on: MALME-3M melanoma
MDA-MB-231 breast = tested on: MDA-MB-231 breast
RXF 393 renal = tested on: RXF 393 renal
SF-268 CNS = tested on: SF-268 CNS
SF-295 CNS = tested on: SF-295 CNS
SF-539 CNS = tested on: SF-539 CNS
UACC-257 melanoma = tested on: UACC-257 melanoma
M14 melanoma = tested on: M14 melanoma

Measured: growth

OC(c1ccccc1)C(NC(Cc1ccccc1)c1ccccc1)c1ccccc1 (stereo not given)
inactive: NCI-H23 lung 81.8% | NCI-H226 lung 82.1% | NCI-H322M lung 93.2% | HOP-62 NSCLC 88% | NCI-H460 lung 91.7% | HOP-92 NSCLC 65.3% | NCI-H522 lung 67.1% | A549/ATCC NSCLC 73.3% | 786-0 renal 81.4% | COLO 205 colon 101% | DU-145 prostate 98.7% | K-562 leukemia 82.5% | MALME-3M melanoma 91.9% | MDA-MB-231 breast 78.7% | RXF 393 renal 102% | SF-268 CNS 86.8% | SF-295 CNS 93.1% | SF-539 CNS 96.7% | UACC-257 melanoma 91.6% | M14 melanoma 91.8%

COc1ccc2sc3c(NCCO)nc4ccccc4c3c(=O)c2c1
inactive: NCI-H23 lung 96.7% | NCI-H226 lung 98.6% | NCI-H322M lung 97.6% | HOP-62 NSCLC 96.2% | NCI-H460 lung 107% | HOP-92 NSCLC 96% | NCI-H522 lung 82.1% | A549/ATCC NSCLC 98.1% | 786-0 renal 103% | COLO 205 colon 111% | DU-145 prostate 106% | K-562 leukemia 76.7% | MALME-3M melanoma 104% | MDA-MB-231 breast 85.3% | RXF 393 renal 104% | SF-268 CNS 100% | SF-295 CNS 100% | SF-539 CNS 86.1% | UACC-257 melanoma 109% | M14 melanoma 104%

COc1ccc(S(=O)(=O)n2cc(C3OC(c4cc(OC)c(OC)c(OC)c4)=NN3C(C)=O)c3ccccc32)cc1OC (stereo not given)
inactive: NCI-H23 lung 79.5% | NCI-H226 lung 93.2% | NCI-H322M lung 98% | HOP-62 NSCLC 78.1% | NCI-H460 lung 97.1% | HOP-92 NSCLC 63.9% | NCI-H522 lung 84% | A549/ATCC NSCLC 98.3% | 786-0 renal 86.3% | COLO 205 colon 127% | DU-145 prostate 145% | K-562 leukemia 64.4% | MALME-3M melanoma 104% | MDA-MB-231 breast 82.6% | RXF 393 renal 89.3% | SF-268 CNS 108% | SF-295 CNS 93% | SF-539 CNS 89.1% | UACC-257 melanoma 87.9% | M14 melanoma 98.1%

COc1ccc(C(=O)n2nc(-c3ccccc3)nc2N)cc1OC
inactive: NCI-H23 lung 93.9% | NCI-H226 lung 79.9% | NCI-H322M lung 89.1% | HOP-62 NSCLC 79.7% | NCI-H460 lung 98.3% | HOP-92 NSCLC 67% | NCI-H522 lung 85.4% | A549/ATCC NSCLC 95.1% | 786-0 renal 96.1% | COLO 205 colon 103% | DU-145 prostate 104% | K-562 leukemia 80.1% | MALME-3M melanoma 102% | MDA-MB-231 breast 85.1% | RXF 393 renal 98.3% | SF-268 CNS 95.4% | SF-295 CNS 103% | SF-539 CNS 91% | UACC-257 melanoma 98.4% | M14 melanoma 105%

CN1C(=O)N(C)C2Nn3c(s/c(=C\c4ccccc4)c3=O)=NC21 (stereo not given)
inactive: NCI-H23 lung 101% | NCI-H226 lung 94.2% | NCI-H322M lung 97% | HOP-62 NSCLC 97.8% | NCI-H460 lung 108% | HOP-92 NSCLC 100% | NCI-H522 lung 87.1% | A549/ATCC NSCLC 94.8% | 786-0 renal 101% | COLO 205 colon 111% | DU-145 prostate 106% | K-562 leukemia 92.8% | MALME-3M melanoma 101% | MDA-MB-231 breast 98.1% | RXF 393 renal 106% | SF-268 CNS 93.9% | SF-295 CNS 104% | SF-539 CNS 100% | UACC-257 melanoma 94.1% | M14 melanoma 97.8%

Cc1cccc(NC2=C(Cl)C(=O)c3nc(C)ccc3C2=O)c1
inactive: NCI-H322M lung 13.5% | HOP-62 NSCLC 42.8% | A549/ATCC NSCLC 16.7% | COLO 205 colon 111% | SF-268 CNS 58.2% | SF-295 CNS 12.7%
active: NCI-H23 lung -27.8% | NCI-H226 lung -0.0359% | NCI-H460 lung 5.47% | HOP-92 NSCLC -68.7% | NCI-H522 lung -24% | 786-0 renal 3.53% | DU-145 prostate -80.2% | K-562 leukemia 2.91% | MALME-3M melanoma -75.3% | MDA-MB-231 breast -75.1% | RXF 393 renal -19.8% | SF-539 CNS -79% | UACC-257 melanoma -80.2% | M14 melanoma -45%

CC(=O)Oc1ccccc1C(=O)N=C1[Se]CCCN1C(=O)c1ccccc1OC(C)=O
active: NCI-H23 lung 6.41% | NCI-H226 lung -19.1% | NCI-H322M lung -5.61% | NCI-H460 lung 5.16% | HOP-92 NSCLC -10.3% | MALME-3M melanoma -27.1% | MDA-MB-231 breast -57.6% | RXF 393 renal 6.8% | SF-268 CNS -14.1% | SF-539 CNS -42.5% | M14 melanoma -10.4%
inactive: HOP-62 NSCLC 17.7% | NCI-H522 lung 73.3% | A549/ATCC NSCLC 77.9% | 786-0 renal 95.9% | COLO 205 colon 114% | DU-145 prostate 15.8% | K-562 leukemia 32.1% | SF-295 CNS 17.5% | UACC-257 melanoma 57.4%

N#Cc1cccc(NC(=O)c2cc(-c3ccc(F)cc3F)ccc2O)c1
inactive: HOP-62 NSCLC 23% | A549/ATCC NSCLC 27.3% | 786-0 renal 31.1% | COLO 205 colon 107% | DU-145 prostate 18.4% | K-562 leukemia 13.3% | SF-268 CNS 14.5% | SF-295 CNS 80.5% | SF-539 CNS 16.3% | M14 melanoma 23.6%
active: NCI-H23 lung 1.56% | NCI-H226 lung 3.58% | NCI-H322M lung 1.78% | NCI-H460 lung 6.49% | HOP-92 NSCLC -24.2% | NCI-H522 lung -3.38% | MALME-3M melanoma -25.1% | MDA-MB-231 breast -2.77% | RXF 393 renal 3.07% | UACC-257 melanoma -10%
